In PubChem BioAssay (NCATS):
Records with an inconclusive call do not appear. Unmarked numbers belong to inactive results. Calls follow the shape of the dose curve; as a rule, active = well fitted cell-killing curve with a large enough effect; inconclusive = small, poorly fitted or top-dose-only effect; inactive = flat fitted curve, though single readings scatter. Where a SMILES comes first, the peptide text is derived from it. Bridges are numbered along the chain shown (N, C = ends). [ ]: non-standard residue; d: D form. hArg = N=C(N)NCCCC[C@H](N)C(=O)O; Mpa = O=C(O)CCS

Assay: Cellular viability qHTS for adrenocortical cancer (ACC) cell line NCI-H295R (AID 1963990);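 also: 0% = DMSO only wells and -100% = full killing with cytotoxic reference compound; nearly all actives have a fitted effect of over 60% in size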
Conditions: CellTiter-Glo ATP luminescence, 48 h; series mostly up to 46.1 µM; activity change, negative = viability loss: at the top concentration
In short: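 Compound titrations (up to 46 uM final) are applied to NCI-H295R cultures for 48 h at 37C. Viable cell number is estimated by CellTiter-Glo signal, normalised to DMSO and doxorubicin controls.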

| SMILES | activity change, negative = viability loss |
| --- | --- |
| N#Cc1cccc(-c2c[nH]c3ncnc(N4CCOCC4)c23)c1 | 9.91% |
| CCOC(=O)c1ccc(O)cc1 | -4.81% |
| NCCNC(=O)c1ccc(Cl)cn1 | -21.6% |
| Cc1cccc(C(=O)O)c1O | -15.5% |
| CN1C(=O)c2ccccc2C1=O | -4.75% [at 92.7 µM] |
| CO[C@@H]1[C@@H](O[C@@H]2O[C@H](C)[C@@H](O[C@H]3C[C@@](C)(O)[C@@H](O)[C@H](C)O3)[C@H](N(C)C)[C@H]2O)[C@@H](CC=O)C[C@@H](C)[C@@H](O[C@@H]2CC[C@H](N(C)C)[C@@H](C)O2)/C=C/C=C/C[C@@H](C)OC(=O)C[C@H]1OC(C)=O | -14.4% |
| CN/C(=C\[N+](=O)[O-])NCCSCc1csc(CN(C)C)n1 | -18% |
| OC[C@]1(O)OC[C@@H](O)[C@H](O)[C@@H]1O | -0.722% |
| COc1c(N2C[C@@H]3CCCN[C@@H]3C2)c(F)cc2c(=O)c(C(=O)O)cn(C3CC3)c12 | -15.9% |
| CC(=O)Nc1c(I)c(NC(C)=O)c(I)c(C(=O)O)c1I | -7.11% |
| COC(=O)N[C@@H](C)CNc1nccc(-c2cn(C(C)C)nc2-c2cc(Cl)cc(NS(C)(=O)=O)c2F)n1 | 1.32% |
| CN(C)C(=O)Nc1ccc(Cl)c(Cl)c1 | -34.8% |
| CCN1CCC[C@H]1CNC(=O)c1c(O)c(Cl)cc(Cl)c1OC | -1.26% |
| NC(=O)[C@@H]1CSSCCC(=O)N[C@@H](CCCCN=C(N)N)C(=O)NCC(=O)N[C@@H](CC(=O)O)C(=O)N[C@@H](Cc2c[nH]c3ccccc23)C(=O)N2CCC[C@H]2C(=O)N1 ([Mpa][hArg]GDWPC-NH2; disulfide 1-7) | -1.73% |
